Source: PubChem BioAssay (Tox21)
Records with an inconclusive call do not appear. A number with no mark means an inactive call. Calls come from the whole dose curve.

target: Beta-2 adrenergic receptor (Homo sapiens) (UniProt P07550); test: Adrenergic beta2 receptor (ADRB2) small molecule agonists, cell-based qHTS assay (AID 1963593); conditions: CHO-ADRB2 cells, cAMP HTRF, 30 min; series mostly up to 92.4 µM; activation: at the top concentration
Excerpt: National Center for Advancing Translational Sciences [NCATS]
Division of Preclinical Innovation [DPI]
U.S. Environmental Protection Agency [EPA]
National Institutes of Environmental Health Sciences [NIEHS]
National Toxicology Program [NTP]
U.S. Food and Drug Administration [FDA]
Beta adrenergic receptors (Beta-ARs) belong to the G-protein coupled receptor (GPCR) superfamily, includes three subtypes - beta1, beta2, and beta3. Beta1-AR is the predominant receptor subtype expressed in the heart, and beta2-AR is expressed in the kidney, lung, blood vessel and in the heart, and beta3 is found in the adipocytes. Beta1 and 2 ARs couple to Gs protein and elevate cyclic adenosine mono phosphate (cAMP), which activates protein kinase A and leads to the downstream signaling responsible for the physiological actions. Beta-AR agonists or antagonists are the most prescribed therapeutic agents for heart failure and asthma, and these were one of the first target receptors for the rational drug design. Tox21 10K compound library was screened using the cAMP-Gs dynamic assay (Cisbio Bioassays, Shelton, CT) to identify agonists/antagonists of the Gs-coupled human adrenergic, beta2 receptor (ADRB2) in the CHO-ADRB2 cell line (Codex BioSolutions, Inc. Gaithersburg, MD), which stably over-expresses ADRB2. The principle of cAMP-Gs dynamic assay is based on HTRF technology, which facilitates the fluorescence resonance energy transfer (FRET) between donor Europium cryptate and acceptor d2-labeled cAMP. The cAMP generated within cells competes with the red acceptor, d2-labled cAMP, for binding to the monoclonal anti-cAMP-cryptate (Europium donor). An increase in intracellular cAMP leads to the disruption of FRET signal, and the signal is inversely proportional to the cAMP concentration. Isoproterenol HCl (Sigma-Aldrich, St. Louis, MO) was used as a positive control in the screening.
Tox21 Assay Protocol Summary:
CHO-ADRB2 cells were dispensed at 1,000/well in 4uL assay medium into white/solid 1536-well plates (Greiner Bio-One North America Inc., Monroe, NC) using a Multidrop Combi dispenser (ThermoFisher Scientific, Waltham, MA). The assay plates were incubated at 37C and 5% CO2 for an overnight (18-20hr). Then positive control and test compounds dissolved in DMSO were transferred to the assay plates at 23nL using a Pintool station (Wako, San Diego, CA). Following the compound and positive control transfer, 1uL stimulation mix containing 100uM IBMX and 25uM Ro-20-1724 was added to each well of the assay plates using BioRAPTR Flying Reagent Dispenser (FRD, Beckman Coulter, Brea, CA). The assay plates were incubated at room temperature for 0.5hr. Then 2.5ul each d2-labled cAMP and anti-cAMP-cryptate solutions were added separately to each well of the assay plates using an FRD and the assay plates were incubated at room temperature for 1hr.
% is set by controls: 0 for no effect and ±100 for the full control effect.

Sequence of Beta-2 adrenergic receptor (Homo sapiens) (P07550 whole entry, looked up): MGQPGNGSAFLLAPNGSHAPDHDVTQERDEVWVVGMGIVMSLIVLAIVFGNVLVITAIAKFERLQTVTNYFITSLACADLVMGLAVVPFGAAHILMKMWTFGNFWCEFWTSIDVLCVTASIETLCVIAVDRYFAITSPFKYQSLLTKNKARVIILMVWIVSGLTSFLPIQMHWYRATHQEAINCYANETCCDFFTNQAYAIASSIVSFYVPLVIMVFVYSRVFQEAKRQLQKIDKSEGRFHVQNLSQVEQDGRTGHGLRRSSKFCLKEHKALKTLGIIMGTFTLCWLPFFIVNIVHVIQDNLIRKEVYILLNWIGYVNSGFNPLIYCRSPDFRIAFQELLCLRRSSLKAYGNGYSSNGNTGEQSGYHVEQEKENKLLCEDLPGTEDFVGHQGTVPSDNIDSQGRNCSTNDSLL

Row | SMILES | activation
1 | CCCC[N+](C)(CCCC)CCCC | 0.831%
2 | CCCC1CCC(=O)CC1 | 5.32%
3 | Nc1ccc2cc(S(=O)(=O)O)cc(O)c2c1N=Nc1ccccc1C(F)(F)F | -27.7%
4 | CC(C)(C)c1ccc(N)cc1 | 13.6%
5 | O=C(CN1CCNCC1)NC1CCCCC1 | 28.9% [at 42.5 µM]
6 | CCC[Si](OC)(OC)OC | -0.259%
7 | O=C(Cl)c1cc(Cl)cc(Cl)c1 | -9.26%
8 | CCCCCCNC(=O)n1cc(F)c(=O)[nH]c1=O | 0.947% [at 42.5 µM]
9 | CC(=O)c1ccc[nH]1 | -3.42%
10 | COc1ccnc(CS(=O)c2nc3cc(OC(F)F)ccc3[nH]2)c1OC (stereo not given) | -34%
11 | CCCCCCCCCOC(=O)CCCCC(=O)OCCCCCCC | -14.9%
12 | CCOC(=O)c1ccc(C#Cc2ccc3c(c2)C(C)(C)CCS3)nc1 | 15.6% [at 42.5 µM]
13 | CCC1OCC(COc2ccc(Oc3ccccc3)cc2)O1 (stereo not given) | 7.61%
14 | COCCOc1cc2cc(C(=O)NC3CCN(C(C)C)CC3)n(CC(=O)Nc3ccc(Cl)cn3)c2cn1 | 8.28%
15 | CCCNC(C)C(=O)Nc1c(C)csc1C(=O)OC (stereo not given) | -3.22% [at 42.5 µM]
16 | N[C@@H](C(=O)N[C@@H]1C(=O)N2C(C(=O)O)=C(Cl)CS[C@H]12)c1ccccc1 | -30.9% [at 8.39 µM]
17 | c1ccc(-c2ccccc2-c2ccccc2)cc1 | -26%
18 | CC(C)(C)OC(=O)c1ccc(O)cc1 | -2.68%
19 | CC(C)(C)c1ccc(C(=O)O)cc1 | -26.1%
20 | Cc1ccc(O)c(N)c1 | -38%

Row | SMILES | activation
21 | CN1CCCN=C1/C=C/c1cccs1 | 7.43% [at 42.5 µM]
22 | CCOc1nc2cccc(C(=O)OC(C)OC(=O)OC3CCCCC3)c2n1Cc1ccc(-c2ccccc2-c2nn[nH]n2)cc1 (stereo not given) | -17.4%
23 | CCNC(=O)NCc1cccc(Cl)c1 | 5.92% [at 42.5 µM]
24 | Cc1cccc2c1cc1ccc3cccc4ccc2c1c34 | 24.2%
25 | CC(C)c1ccccc1N | -13%
26 | CCOC(=O)/C=C(C)/C=C/C=C(C)/C=C/c1c(C)cc(OC)c(C)c1C | -8.71% [at 42.5 µM]
27 | CNC(=S)NC | 1.11%
28 | OCCc1ccncc1 | 1.27%
29 | CC(C)CCOC(=O)/C=C/c1ccccc1 | 3.72%
30 | C=C[Si](OC(C)=O)(OC(C)=O)OC(C)=O | -0.823%
31 | CC1=NN(c2cc(S(=O)(=O)O)ccc2Cl)C(=O)C1N=Nc1ccccc1 (stereo not given) | -25.5%
32 | c1ccc2sc(SSc3nc4ccccc4s3)nc2c1 | 0.998% [at 19 µM]
33 | ClCCOCCOCCCl | 1.26%
34 | CCC(C)C(C)=O (stereo not given) | 19.7%
35 | CC/C=C\CCCCCCCCCCOC(C)=O | 20.3%
36 | CCCCCCCC/C=C\CCCCCCCC(=O)OC(CO)CO | 7.2%
37 | Cc1nc(Nc2ncc(C(=O)Nc3c(C)cccc3Cl)s2)cc(N2CCN(CCO)CC2)n1 | 3.31% [at 42.5 µM]
38 | Cc1c[nH]c(=O)[nH]c1=O | 10.9%
39 | Cc1cccc(C)c1NC(=O)CN1CCN(CCCC(c2ccc(F)cc2)c2ccc(F)cc2)CC1 | -11% [at 42.5 µM]
40 | Nc1cc(Cl)c([N+](=O)[O-])cc1O | -46%
